According to the supplement of paper PMC11732987, “Enantioselective OTUD7B fragment discovery through chemoproteomics screening and high-throughput optimisation” (Communications Chemistry, 2025):

Experiments:
Assay in all cases: log2 ratio of Biotin-Ahx-Ub-VS probe labelling (fragment/DMSO); higher = less target engagement (more negative = stronger competition), active = hit call of the paper (q ≤ 0.05, log2 ratio ≤ -1)
Conditions in all cases: compound concentration: 200 uM; treatment time: 3 h
[1] = target: T1, USP42 (UniProt Q9H9J4)
T1 sequence (whole entry): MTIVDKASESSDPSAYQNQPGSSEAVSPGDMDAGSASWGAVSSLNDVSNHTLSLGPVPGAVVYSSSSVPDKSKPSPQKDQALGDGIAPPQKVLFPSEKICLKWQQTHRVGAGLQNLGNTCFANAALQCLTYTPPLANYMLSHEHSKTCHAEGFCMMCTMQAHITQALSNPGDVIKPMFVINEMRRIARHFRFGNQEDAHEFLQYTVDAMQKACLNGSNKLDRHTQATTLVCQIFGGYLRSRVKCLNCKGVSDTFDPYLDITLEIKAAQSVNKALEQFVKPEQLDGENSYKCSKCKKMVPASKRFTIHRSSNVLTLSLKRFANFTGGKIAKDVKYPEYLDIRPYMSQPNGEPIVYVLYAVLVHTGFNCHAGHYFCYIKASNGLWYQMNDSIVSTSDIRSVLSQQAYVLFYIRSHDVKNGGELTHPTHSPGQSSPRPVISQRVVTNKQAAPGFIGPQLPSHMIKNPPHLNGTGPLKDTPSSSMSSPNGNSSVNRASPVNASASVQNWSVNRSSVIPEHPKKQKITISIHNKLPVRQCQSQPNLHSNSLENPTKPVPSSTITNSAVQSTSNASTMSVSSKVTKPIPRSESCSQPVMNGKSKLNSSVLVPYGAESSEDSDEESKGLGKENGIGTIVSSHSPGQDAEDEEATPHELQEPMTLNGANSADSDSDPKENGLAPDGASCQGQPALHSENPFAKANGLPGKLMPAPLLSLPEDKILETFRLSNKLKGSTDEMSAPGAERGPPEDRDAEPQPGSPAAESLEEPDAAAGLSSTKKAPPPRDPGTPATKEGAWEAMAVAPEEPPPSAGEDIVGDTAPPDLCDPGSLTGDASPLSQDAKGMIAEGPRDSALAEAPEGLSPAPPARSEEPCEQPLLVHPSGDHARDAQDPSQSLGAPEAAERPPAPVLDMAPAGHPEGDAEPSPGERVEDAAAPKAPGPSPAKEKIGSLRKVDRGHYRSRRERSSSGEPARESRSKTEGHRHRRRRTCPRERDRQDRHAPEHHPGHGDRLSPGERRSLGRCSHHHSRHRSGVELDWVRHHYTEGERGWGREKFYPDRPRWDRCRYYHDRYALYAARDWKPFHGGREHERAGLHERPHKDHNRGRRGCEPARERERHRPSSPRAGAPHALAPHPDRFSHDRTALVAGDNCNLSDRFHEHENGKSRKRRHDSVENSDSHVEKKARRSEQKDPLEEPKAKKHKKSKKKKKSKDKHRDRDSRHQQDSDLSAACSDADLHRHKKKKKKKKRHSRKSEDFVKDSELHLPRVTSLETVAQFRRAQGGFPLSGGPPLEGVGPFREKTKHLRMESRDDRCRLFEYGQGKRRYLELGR
How it was run: (§1)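 HEK293T lysate (495 µg per sample, in Tris/CHAPS/IGEPAL buffer with protease inhibitors) was exposed in triplicate for 3 h to fragment at 200 µM or to vehicle, then to Biotin-Ahx-Ub-VS at 0.5 µM final for 1 h. Labelled DUBs were enriched on NeutrAvidin, digested with LysC and trypsin, and analysed by diaPASEF LC-MS/MS. Spectronaut label-free quantities were normalised to the global median, and values are average log2 ratios of fragment over vehicle from an unpaired t-test. Only proteins with ≥2 unique peptides were used.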

[2] = target: USP46 (UniProt P62068)
How it was run: as §1

[3] = target: T2, USP47 (UniProt Q96K76)
T2 sequence (whole entry): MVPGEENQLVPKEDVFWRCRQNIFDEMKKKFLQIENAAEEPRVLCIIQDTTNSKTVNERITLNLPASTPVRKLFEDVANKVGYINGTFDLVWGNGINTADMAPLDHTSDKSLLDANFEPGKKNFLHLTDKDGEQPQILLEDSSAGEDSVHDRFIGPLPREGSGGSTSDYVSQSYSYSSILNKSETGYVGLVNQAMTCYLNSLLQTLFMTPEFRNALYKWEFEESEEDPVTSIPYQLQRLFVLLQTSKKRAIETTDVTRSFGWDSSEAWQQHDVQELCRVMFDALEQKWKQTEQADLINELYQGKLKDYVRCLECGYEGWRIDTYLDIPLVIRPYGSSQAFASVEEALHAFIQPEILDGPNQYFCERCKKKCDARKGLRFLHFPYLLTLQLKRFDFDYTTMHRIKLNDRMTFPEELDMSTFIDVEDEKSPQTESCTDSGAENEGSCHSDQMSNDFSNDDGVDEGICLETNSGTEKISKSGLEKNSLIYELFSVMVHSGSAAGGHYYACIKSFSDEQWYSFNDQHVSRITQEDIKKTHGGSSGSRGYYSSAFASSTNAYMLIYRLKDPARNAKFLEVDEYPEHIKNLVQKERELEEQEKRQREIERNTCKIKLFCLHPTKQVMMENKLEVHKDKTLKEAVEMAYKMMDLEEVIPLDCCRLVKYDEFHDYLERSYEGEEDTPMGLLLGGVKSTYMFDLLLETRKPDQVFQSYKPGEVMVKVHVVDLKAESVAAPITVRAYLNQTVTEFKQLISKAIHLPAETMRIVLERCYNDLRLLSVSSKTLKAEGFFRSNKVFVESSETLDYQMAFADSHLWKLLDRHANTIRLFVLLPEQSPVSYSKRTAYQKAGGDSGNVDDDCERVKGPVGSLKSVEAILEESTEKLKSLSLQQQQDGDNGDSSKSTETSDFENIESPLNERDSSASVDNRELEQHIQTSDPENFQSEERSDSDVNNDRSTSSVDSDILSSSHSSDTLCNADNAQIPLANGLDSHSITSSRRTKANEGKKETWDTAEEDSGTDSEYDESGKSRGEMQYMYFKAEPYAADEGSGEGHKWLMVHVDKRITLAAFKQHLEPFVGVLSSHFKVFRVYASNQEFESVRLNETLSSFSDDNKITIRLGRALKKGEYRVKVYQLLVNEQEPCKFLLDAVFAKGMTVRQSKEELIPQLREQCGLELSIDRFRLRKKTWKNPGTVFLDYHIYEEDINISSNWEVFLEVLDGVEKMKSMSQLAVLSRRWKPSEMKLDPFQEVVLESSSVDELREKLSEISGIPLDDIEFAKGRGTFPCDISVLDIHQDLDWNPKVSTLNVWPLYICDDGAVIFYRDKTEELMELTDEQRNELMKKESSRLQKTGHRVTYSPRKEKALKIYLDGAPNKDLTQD
How it was run: as §1

[4] = target: T3, USP48 (UniProt Q86UV5)
T3 sequence (whole entry): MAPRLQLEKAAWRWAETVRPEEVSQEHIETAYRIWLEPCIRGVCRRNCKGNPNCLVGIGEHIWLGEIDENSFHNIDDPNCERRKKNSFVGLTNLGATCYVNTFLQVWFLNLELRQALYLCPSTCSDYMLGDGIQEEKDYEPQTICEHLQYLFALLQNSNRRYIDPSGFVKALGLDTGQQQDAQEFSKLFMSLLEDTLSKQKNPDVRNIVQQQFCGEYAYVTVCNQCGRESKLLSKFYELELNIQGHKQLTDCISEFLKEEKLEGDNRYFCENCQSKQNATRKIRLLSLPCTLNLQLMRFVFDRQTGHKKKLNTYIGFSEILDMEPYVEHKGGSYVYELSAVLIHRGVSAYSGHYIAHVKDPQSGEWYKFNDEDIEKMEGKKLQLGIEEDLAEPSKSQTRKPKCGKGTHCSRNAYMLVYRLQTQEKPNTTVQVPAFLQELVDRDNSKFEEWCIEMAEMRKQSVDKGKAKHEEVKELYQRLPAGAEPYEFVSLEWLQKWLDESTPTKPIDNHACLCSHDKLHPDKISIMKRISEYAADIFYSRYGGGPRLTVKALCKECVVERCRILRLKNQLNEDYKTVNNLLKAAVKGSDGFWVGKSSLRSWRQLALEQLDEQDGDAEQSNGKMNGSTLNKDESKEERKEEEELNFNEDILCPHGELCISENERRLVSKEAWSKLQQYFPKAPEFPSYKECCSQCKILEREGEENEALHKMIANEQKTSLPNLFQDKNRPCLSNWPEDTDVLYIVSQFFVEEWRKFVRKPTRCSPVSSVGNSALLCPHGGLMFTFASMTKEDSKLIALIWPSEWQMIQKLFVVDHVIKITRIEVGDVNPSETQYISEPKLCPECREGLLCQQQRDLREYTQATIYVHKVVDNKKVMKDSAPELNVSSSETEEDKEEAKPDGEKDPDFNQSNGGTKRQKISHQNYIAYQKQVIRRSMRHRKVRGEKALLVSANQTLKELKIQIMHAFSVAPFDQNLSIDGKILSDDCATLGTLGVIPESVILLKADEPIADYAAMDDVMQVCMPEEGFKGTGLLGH
How it was run: as §1

[5] = target: T4, USP5 (UniProt P45974)
T4 sequence (whole entry): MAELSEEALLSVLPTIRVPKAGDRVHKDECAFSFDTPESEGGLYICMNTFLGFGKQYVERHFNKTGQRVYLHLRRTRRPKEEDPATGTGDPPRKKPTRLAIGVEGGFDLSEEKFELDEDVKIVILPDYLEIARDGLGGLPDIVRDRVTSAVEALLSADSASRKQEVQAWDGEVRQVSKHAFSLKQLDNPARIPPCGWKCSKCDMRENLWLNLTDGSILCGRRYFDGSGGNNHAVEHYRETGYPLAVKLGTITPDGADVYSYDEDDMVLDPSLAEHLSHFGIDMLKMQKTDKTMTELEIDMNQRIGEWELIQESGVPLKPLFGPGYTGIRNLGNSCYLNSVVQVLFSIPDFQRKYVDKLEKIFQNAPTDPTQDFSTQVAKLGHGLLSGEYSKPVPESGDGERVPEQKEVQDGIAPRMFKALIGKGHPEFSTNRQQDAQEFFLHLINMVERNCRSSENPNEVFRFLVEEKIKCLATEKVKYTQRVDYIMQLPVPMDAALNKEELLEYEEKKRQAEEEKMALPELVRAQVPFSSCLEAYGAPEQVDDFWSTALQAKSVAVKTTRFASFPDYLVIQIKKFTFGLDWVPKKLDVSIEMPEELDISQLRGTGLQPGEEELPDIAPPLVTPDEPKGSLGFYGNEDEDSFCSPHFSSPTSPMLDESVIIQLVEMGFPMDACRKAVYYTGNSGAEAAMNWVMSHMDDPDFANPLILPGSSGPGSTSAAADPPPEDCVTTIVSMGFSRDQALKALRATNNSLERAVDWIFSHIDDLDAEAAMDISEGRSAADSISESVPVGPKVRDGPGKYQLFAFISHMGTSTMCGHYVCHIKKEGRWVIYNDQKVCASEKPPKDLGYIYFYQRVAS
How it was run: as §1

[6] = target: USP54 (UniProt Q70EL1)
How it was run: as §1

[7] = target: USP7 (UniProt Q93009)
How it was run: as §1

[8] = target: T5, USP8 (UniProt P40818)
T5 sequence (whole entry): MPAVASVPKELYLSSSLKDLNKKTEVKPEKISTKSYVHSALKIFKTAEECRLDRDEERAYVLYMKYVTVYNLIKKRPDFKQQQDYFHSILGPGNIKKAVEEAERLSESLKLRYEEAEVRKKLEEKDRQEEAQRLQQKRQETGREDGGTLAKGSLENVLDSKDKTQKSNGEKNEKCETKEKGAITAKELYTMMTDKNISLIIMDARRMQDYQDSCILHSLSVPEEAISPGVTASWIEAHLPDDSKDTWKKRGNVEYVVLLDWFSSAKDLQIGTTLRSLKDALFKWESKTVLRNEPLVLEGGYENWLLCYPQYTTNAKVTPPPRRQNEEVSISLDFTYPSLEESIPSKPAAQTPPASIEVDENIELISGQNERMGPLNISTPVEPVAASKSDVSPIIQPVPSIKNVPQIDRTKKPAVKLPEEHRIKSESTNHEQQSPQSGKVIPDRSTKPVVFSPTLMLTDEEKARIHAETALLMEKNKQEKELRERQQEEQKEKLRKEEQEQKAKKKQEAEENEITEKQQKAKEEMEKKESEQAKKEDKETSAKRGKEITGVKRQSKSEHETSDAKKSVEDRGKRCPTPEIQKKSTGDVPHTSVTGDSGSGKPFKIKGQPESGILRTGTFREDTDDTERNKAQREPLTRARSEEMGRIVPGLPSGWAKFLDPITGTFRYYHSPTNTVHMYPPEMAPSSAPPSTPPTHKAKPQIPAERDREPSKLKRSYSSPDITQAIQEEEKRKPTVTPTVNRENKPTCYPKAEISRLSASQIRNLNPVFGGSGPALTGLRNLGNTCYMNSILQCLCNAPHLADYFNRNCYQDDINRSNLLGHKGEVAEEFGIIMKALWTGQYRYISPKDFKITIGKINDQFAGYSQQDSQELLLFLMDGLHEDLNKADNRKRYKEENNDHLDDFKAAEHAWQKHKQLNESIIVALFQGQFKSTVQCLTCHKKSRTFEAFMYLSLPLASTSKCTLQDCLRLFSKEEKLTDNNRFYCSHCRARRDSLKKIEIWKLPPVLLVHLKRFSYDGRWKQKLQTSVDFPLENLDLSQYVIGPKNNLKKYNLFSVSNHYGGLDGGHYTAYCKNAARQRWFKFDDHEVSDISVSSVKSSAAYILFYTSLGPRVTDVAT
How it was run: as §1

[9] = target: USP9X (UniProt Q93008)
How it was run: as §1

[10] = target: UniProt O00487
How it was run: as §1

Measured: log2 ratio of Biotin-Ahx-Ub-VS probe labelling

USP46, sequence (P62068 whole entry): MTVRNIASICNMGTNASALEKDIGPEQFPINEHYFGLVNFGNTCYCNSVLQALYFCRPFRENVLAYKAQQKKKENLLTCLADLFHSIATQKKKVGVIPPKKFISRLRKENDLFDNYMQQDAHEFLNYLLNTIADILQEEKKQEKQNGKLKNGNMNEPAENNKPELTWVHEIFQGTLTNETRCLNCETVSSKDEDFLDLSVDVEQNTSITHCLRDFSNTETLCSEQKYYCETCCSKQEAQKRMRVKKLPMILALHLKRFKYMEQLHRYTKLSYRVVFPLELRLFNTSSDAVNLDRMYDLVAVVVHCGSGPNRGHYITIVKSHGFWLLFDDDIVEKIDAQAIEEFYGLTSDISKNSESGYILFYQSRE
USP54, sequence (Q70EL1 whole entry): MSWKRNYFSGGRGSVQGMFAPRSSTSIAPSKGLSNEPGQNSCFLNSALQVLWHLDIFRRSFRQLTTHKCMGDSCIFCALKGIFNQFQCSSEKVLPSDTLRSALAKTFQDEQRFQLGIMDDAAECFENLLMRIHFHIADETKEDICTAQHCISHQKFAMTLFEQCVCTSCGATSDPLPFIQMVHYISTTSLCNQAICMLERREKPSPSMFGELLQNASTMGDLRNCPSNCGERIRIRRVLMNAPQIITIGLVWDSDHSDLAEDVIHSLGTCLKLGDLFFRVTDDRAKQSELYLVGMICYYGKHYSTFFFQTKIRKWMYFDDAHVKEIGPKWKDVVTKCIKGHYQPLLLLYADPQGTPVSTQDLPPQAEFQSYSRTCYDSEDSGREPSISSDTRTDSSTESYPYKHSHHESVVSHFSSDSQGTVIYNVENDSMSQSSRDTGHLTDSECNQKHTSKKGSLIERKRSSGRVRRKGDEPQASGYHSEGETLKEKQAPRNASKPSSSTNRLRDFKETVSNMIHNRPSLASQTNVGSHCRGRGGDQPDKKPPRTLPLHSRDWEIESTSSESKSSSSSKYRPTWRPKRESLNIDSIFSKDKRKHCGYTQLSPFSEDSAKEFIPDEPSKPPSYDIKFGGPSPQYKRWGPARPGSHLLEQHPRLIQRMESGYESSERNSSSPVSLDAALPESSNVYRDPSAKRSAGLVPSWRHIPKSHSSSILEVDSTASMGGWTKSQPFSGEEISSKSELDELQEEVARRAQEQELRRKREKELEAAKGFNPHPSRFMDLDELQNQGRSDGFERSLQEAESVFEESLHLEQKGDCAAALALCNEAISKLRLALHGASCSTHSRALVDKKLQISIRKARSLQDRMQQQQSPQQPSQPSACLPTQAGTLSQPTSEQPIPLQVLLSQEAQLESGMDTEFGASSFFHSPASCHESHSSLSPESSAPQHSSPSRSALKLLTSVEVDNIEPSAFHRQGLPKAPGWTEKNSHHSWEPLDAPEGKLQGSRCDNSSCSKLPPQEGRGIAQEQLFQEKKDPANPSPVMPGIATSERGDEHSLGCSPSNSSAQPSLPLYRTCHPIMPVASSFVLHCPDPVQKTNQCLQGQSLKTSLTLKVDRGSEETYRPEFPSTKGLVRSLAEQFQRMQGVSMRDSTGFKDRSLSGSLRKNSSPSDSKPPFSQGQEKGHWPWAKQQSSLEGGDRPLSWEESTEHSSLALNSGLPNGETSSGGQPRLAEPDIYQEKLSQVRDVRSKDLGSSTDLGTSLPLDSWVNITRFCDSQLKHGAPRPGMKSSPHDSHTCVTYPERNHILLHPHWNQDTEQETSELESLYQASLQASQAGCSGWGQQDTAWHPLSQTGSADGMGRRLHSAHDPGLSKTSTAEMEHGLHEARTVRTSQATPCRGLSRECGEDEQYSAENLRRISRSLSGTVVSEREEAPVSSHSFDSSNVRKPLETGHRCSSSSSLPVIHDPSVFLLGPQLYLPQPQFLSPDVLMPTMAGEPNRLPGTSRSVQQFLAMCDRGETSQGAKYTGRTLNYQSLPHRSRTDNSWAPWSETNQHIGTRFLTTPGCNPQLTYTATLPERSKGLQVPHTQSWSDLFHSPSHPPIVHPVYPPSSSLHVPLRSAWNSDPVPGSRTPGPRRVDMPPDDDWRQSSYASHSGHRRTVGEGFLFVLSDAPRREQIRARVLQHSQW
USP7, sequence (Q93009 whole entry, looked up): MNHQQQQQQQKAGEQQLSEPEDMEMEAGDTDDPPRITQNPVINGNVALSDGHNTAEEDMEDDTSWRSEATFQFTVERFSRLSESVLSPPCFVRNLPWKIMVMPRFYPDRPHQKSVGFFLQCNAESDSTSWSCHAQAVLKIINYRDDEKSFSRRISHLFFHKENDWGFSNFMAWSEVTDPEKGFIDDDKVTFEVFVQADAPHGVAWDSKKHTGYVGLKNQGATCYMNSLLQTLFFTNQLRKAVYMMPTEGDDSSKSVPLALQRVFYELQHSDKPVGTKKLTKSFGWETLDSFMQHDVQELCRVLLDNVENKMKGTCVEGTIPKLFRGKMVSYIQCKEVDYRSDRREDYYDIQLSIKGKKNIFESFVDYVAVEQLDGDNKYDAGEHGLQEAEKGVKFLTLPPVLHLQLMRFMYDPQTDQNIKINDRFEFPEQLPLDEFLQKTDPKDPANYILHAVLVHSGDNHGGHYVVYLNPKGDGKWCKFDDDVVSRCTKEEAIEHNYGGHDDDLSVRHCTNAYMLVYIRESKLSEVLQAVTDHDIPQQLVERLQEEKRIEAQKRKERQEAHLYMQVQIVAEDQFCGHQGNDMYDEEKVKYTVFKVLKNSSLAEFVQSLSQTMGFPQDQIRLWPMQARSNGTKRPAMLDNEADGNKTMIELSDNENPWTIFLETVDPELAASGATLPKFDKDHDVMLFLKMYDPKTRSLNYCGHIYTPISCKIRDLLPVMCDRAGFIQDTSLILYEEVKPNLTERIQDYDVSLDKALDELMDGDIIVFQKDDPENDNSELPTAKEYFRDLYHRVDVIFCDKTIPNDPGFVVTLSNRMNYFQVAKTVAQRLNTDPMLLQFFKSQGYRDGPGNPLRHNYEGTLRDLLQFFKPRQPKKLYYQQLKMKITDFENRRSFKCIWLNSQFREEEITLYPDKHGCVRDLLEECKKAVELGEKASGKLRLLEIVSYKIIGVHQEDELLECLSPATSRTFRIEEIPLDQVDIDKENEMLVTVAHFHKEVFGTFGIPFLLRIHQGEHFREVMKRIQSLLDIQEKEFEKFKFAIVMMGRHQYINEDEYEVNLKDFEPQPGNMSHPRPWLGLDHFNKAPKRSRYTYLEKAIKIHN
UniProt O00487, sequence (O00487 whole entry): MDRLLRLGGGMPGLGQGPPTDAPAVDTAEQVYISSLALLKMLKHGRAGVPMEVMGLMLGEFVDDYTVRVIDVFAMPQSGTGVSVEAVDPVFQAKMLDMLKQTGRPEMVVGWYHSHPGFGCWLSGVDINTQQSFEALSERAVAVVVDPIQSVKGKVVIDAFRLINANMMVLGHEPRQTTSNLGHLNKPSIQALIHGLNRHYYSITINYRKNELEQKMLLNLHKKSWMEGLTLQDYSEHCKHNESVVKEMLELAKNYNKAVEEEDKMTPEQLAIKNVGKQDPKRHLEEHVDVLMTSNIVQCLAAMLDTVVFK

Cc1ccccc1C1(CNC(=O)CCl)CCOCC1
inactive: [1] -0.0942 | [2] 0.0453 | [3] -0.619 | [4] -0.295 | [5] 0.17 | [6] 0.35 | [7] -0.102 | [8] -0.0708 | [9] -0.0641 | [10] -0.115

Cl.O=C(CCl)N[C@H]1C[C@@H](n2cccn2)C1
inactive: [1] 0.0882 | [2] -0.00232 | [3] 0.175 | [4] 0.0582 | [5] -0.126 | [6] -0.186 | [7] -0.218 | [8] 0.27 | [9] -0.0582 | [10] 0.0109
